{
  "source": "PubChem BioAssay (NCI)",
  "note": "Values joined by “and” are separate entries in the source; they are usually repeats but may differ in a detail not shown here. Identical values can stand only once. Compounds without any hit were thinned out: in the full panel of roughly 83,000, 20% have a hit.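 Cells were grown in 96-well plates and exposed to the test compound at a single concentration for 48 hours; results are reported as percent growth, with values below 10 considered active.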 Active and inactive are the calls of the source.",
  "data": [
    {"test_system": "UACC-62 melanoma", "test": "NCI-60 one-dose screen, 48 h (100 = growth as untreated, 0 = no growth, -100 = all killed)", "conditions": "10 µM unless noted", "values": [
      {"smiles": "CC1=CC[C@@H]2[C@@H](CC[C@@]2(C)O)C(C)(C)[C@H]1CC[C@@H]1[C@@]2(C)CC[C@@H](O)C(C)(C)O[C@@H]2CC[C@]1(C)O", "growth": "-81.4% [100 µM] (active) and -96.9% [100 µM] (active)"},
      {"smiles": "Cc1c2c(c(C)c3c[n+](C)ccc13)Oc1ccccc1O2", "growth": "-77.7% [100 µM] (active) and -100% [100 µM] (active)"},
      {"smiles": "C=c1c2ccccc2oc2nc3[nH]c(N)c(C#N)c(N)c3c(=N)c12", "growth": "44.5% [100 µM] (inactive) and 0.738% [100 µM] (active)"},
      {"smiles": "CC(C)(C)N/N=C(/Cc1nc2c3c(ccc2[nH]c1=O)C(=O)c1ccccc1C3=O)C(=O)NC1=C(Cl)C(=O)c2ccccc2C1=O", "growth": "22.1% [100 µM] (inactive) and 1.57% [100 µM] (active)"},
      {"smiles": "S=C1NC2=C(COc3ccccc32)C(c2ccc(Cl)cc2)N1", "note": "(stereo not drawn)", "growth": "-56.9% [100 µM] (active) and -100% [100 µM] (active)"},
      {"smiles": "CC1(C)CCC2(C(=O)O)C(O)CC3(C)C(=CCC4C5(C)CCC(OC6OCC(O)C(O)C6OC6OCC(O)C(O)C6OC6OCC(O)C(OC7OC(CO)C(O)C(O)C7O)C6O)C(C)(C)C5CCC43C)C2C1", "note": "(stereo not drawn)", "growth": "97.8% [100 µM] (inactive) and 5.39% [100 µM] (active)"},
      {"smiles": "COc1ccc(OC)c(Cc2cnc3nc(N)nc(N)c3c2C)c1", "growth": "1.25% [100 µM] (active) and -100% [100 µM] (active)"},
      {"smiles": "CCOC(=O)COc1cc(-c2ccccc2F)nc2cc3c(cc12)OCO3", "growth": "69.3% [100 µM] (inactive) and 35.8% [100 µM] (inactive)"},
      {"smiles": "Cc1ccc(NC(=S)C#N)cc1Cl", "growth": "-35.5% [100 µM] (active) and -95.7% [100 µM] (active)"},
      {"smiles": "COc1ccc2nc3c4c(nccc4c2c1)-c1ncccc1C3=O", "growth": "-95.8% [50 µM] (active) and -100% [50 µM] (active)"},
      {"smiles": "Cn1c(COC(=O)NC2CCCCC2)c(COC(=O)NC2CCCCC2)c2ccc3cc(Cl)c(Cl)cc3c21", "growth": "-50.6% [100 µM] (active)"},
      {"smiles": "On1c(-c2ccccc2)nc2ccccc2c1=S", "growth": "-68.5% [100 µM] (active) and -97.5% [100 µM] (active)"},
      {"smiles": "COc1ccc2c(c1)C(N)=C(c1ccccc1)C2=O", "growth": "80.5% [100 µM] (inactive) and 28.2% [100 µM] (inactive)"},
      {"smiles": "CCOC(=O)C1C(C(C)C)C2(C#N)C(=N)OC1(C)C2(C#N)C#N", "note": "(stereo not drawn)", "growth": "-51.6% [100 µM] (active) and -86.9% [100 µM] (active)"},
      {"smiles": "CN1CCc2cc3c(c4c2C1C(O)c1ccccc1-4)OCO3", "note": "(stereo not drawn)", "growth": "-88.3% [100 µM] (active) and -88.4% [100 µM] (active)"},
      {"smiles": "C=C(CO)C(=O)OC1CC(=C)C2CC(O)C(C)C2C2OC(=O)C(=C)C12", "note": "(stereo not drawn)", "growth": "60.1% [100 µM] (inactive) and -100% [100 µM] (active)"},
      {"smiles": "CC1(C=O)CCC23COC4(CCC5C6(C)CCC(OC7OCC(OC8OC(CO)C(O)C(OC9OC(CO)C(O)C(O)C9O)C8OC8OCC(O)C(O)C8O)C(O)C7OC7OC(CO)C(O)C(O)C7O)C(C)(C)C6CCC5(C)C4(C)CC2O)C3C1", "note": "(stereo not drawn)", "growth": "-69% [100 µM] (active) and -57.3% [100 µM] (active)"},
      {"smiles": "Cc1ccc(/C=N/Nc2cc(C)c3cccc(C)c3n2)s1", "growth": "-91.7% [100 µM] (active) and -100% [100 µM] (active)"},
      {"smiles": "O=Cc1ccc(-c2ccc(-c3ccc(CO)s3)o2)s1", "growth": "-65% [100 µM] (active) and -100% [100 µM] (active)"},
      {"smiles": "CCOc1ccc(NC(=O)/C(=N\\N)C(C(=O)OC)c2nc3ccc(Cl)cc3[nH]c2=O)cc1", "note": "(stereo not drawn)", "growth": "79.7% [100 µM] (inactive) and 57.3% [100 µM] (inactive)"},
      {"smiles": "COc1c(/C=C/C=O)cc2c(c1OC)OCO2", "growth": "-90.2% [100 µM] (active) and -97.4% [100 µM] (active)"},
      {"smiles": "CCOc1cc2c(cc1O)/C(=N\\OC)C[C@@H]1[C@@H]2CC[C@]2(C)[C@@H](O)CC[C@@H]12", "growth": "-31.9% [100 µM] (active) and -75.8% [100 µM] (active)"},
      {"smiles": "C=C1C(=O)OC2CC3(C)CCCC(C)C3=CC12", "note": "(stereo not drawn)", "growth": "-100% [100 µM] (active) and -93.9% [100 µM] (active)"},
      {"smiles": "COC(=O)[C@]1(C)CCC[C@@]2(C)[C@@H]3C[C@@H]4[C@H]5C[C@@]3(CC[C@@H]21)C[C@@]45C", "growth": "-98.2% [100 µM] (active) and -85.1% [100 µM] (active)"},
      {"smiles": "Fc1cccc(F)c1C1SCc2nc3cc4ccccc4cc3n21", "note": "(stereo not drawn)", "growth": "21.7% [100 µM] (inactive) and 19.9% [100 µM] (inactive)"},
      {"smiles": "N=C1C(=N)c2ccccc2-c2ccccc21", "growth": "53.6% [100 µM] (inactive) and -56.4% [100 µM] (active)"},
      {"smiles": "C[C@@H]1CCC([C@@H](C)[C@H]2CC[C@H]3[C@@H]4CC[C@H]5C[C@@H](O)CC[C@]5(C)[C@H]4CC[C@]23C)=NC1", "growth": "-45.8% [100 µM] (active) and -54.1% [100 µM] (active)"},
      {"smiles": "CC1=CC[C@@H]2[C@@H](CC[C@@]2(C)O)C(C)(C)[C@H]1CC[C@@H]1[C@@]2(C)CCC(=O)C(C)(C)O[C@@H]2CC[C@]1(C)O", "growth": "-76.1% [100 µM] (active) and -100% [100 µM] (active)"},
      {"smiles": "COc1ccc2c(c1)C(OC)C1c3c(cc4c(c3-2)OCO4)CCN1C", "note": "(stereo not drawn)", "growth": "-93.1% [100 µM] (active) and -89.5% [100 µM] (active)"},
      {"smiles": "O=C(/C=C/c1ccccc1)CCC1C(=O)c2ccccc2C1=O", "growth": "41.6% [100 µM] (inactive) and 19.1% [100 µM] (inactive)"},
      {"smiles": "C=C1C(=O)OC2CC1C(OC(=O)/C=C/c1ccccc1)C/C(C)=C/CC/C(C)=C/CCC2(C)O", "note": "(stereo not drawn)", "growth": "-95.6% [100 µM] (active) and -90.1% [100 µM] (active)"},
      {"smiles": "CC1=C(C2=C(C)C(=O)C(=O)c3cc(C)ccc32)c2ccc(C)cc2C(=O)C1=O", "growth": "-92.5% [100 µM] (active) and -100% [100 µM] (active)"},
      {"smiles": "CC1OC(OC2C(OC3CCC4(C)C(CCC5(C)C4CC=C4C6CC(C)(C)CCC6(C(=O)O)CCC45C)C3(C)CO)OCC(O)C2O)C(O)C(O)C1O", "note": "(stereo not drawn)", "growth": "-94% [100 µM] (active) and -96.7% [100 µM] (active)"},
      {"smiles": "Cc1cc(O)c2c(c1)C(=O)C(c1c(C)cc3c(c1O)C(=O)C1OC1C3=O)=CC2=O", "note": "(stereo not drawn)", "growth": "-91.9% [100 µM] (active) and -93.6% [100 µM] (active)"},
      {"smiles": "CC1(C)CCC[C@]2(C)[C@@H](C=O)C(C=O)=CC[C@@H]12", "growth": "-87.9% [100 µM] (active) and 4.13% [100 µM] (active)"},
      {"smiles": "C=C1C(=O)C2=CC1CCC(=O)C1(C)CCC(OC(C)=O)C(C)(C)C1CC2O", "note": "(stereo not drawn)", "growth": "-95.4% [100 µM] (active) and -100% [100 µM] (active)"},
      {"smiles": "C=C(C)C1CC2(C)C(C)CC(O)CC2C(OC(=O)C=C(C)C)C1O", "note": "(stereo not drawn)", "growth": "9.73% [100 µM] (active) and 41.9% [100 µM] (inactive)"},
      {"smiles": "C=CCO/N=C/c1cc(NC(=S)c2ccoc2C)ccc1Cl", "growth": "-98.8% [100 µM] (active) and -100% [100 µM] (active)"}
    ]}
  ]
}
